Source: PubChem (National Center for Advancing Translational Sciences (NCATS))
Giardia killer = Small Molecules that selectively kill Giardia lamblia: qHTS. Giardia lamblia trophozoite viability. activity change, % at 7.66 µM, hits read low. 340,000 compounds, 0.15% hits. AID 540267, 2011; in the data active = activity change below about -80%; inconclusive = between about -30% and that limit;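 also: parasites exposed to compound for two days anaerobically before the ATP read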
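Giardia lamblia trophozoites (100 cells/well) were incubated with compounds for 48 h at 37 deg C under anaerobic conditions. Viability was read as ATP content by one-step luminescence after 15-30 min at room temperature.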
VP16 counter = VP16 counterscreen qHTS for inhibitors of ROR gamma transcriptional activity; Drosophila S2 Gal4-VP16 UAS-luciferase, luminescence, 20 h; Potency, µM (highest dose often 53.6 µM), usual class: inhibitors; 310,000 compounds, 3.5% hits; AID 2546, 2010;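 also: Gal4-VP16 expression switched on by copper sulfate through the metallothionein promoter; nearly all actives have a fitted effect of over 50% in size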
RORgamma inh = qHTS for inhibitors of ROR gamma transcriptional activity; AID 2551, 2010; Drosophila S2 Gal4-RORgamma UAS-luciferase reporter, 20 h; Potency, µM (top dose mostly 53.6 µM), usual class: inhibitors; 310,000 compounds, 5.4% hits; also: nearly all actives have a fitted effect of over 60% in size
Target sequence (P51450 whole entry, looked up, the tested form may be a part): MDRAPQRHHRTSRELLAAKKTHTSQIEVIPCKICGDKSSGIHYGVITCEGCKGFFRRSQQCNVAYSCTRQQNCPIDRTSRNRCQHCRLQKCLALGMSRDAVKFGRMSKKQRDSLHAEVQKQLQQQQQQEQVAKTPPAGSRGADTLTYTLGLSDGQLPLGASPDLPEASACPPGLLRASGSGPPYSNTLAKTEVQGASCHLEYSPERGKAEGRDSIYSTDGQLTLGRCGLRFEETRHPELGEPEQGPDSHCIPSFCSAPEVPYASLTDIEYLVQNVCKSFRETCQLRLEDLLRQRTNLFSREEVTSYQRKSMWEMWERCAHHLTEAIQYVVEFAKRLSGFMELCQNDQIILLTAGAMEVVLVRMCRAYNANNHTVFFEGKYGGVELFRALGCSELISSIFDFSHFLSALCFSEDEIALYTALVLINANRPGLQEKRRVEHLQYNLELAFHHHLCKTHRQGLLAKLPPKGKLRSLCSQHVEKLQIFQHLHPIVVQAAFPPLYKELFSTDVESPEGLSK
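In this cell-based reporter format, copper sulfate (700 uM final) drives Gal4–ROR gamma fusion expression from a metallothionein promoter in Drosophila Schneider cells; compounds preincubated 1 hr, reporter read after 20 hr at ambient temperature.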
SW480 rerep = A quantitative high throughput screen for small molecules that induce DNA re-replication in SW480 colon adenocarcinoma cells | SW480 DNA re-replication, Hoechst DNA content imaging, 48 h | Potency, µM (titrated, usually from 46.1 µM), hits mostly activators | 340,000 compounds, 1.8% hits; also: nearly all actives have a fitted effect of over 55% in size
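Readout is total intensity of Hoechst-stained nuclei, excited at 405 nm and collected at 500-530 nm. Compound treatment lasted 48 hr at 37 C in 5% CO2 before staining.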
BCR signal inh = qHTS Assay to Find Inhibitors of Chronic Active B-Cell Receptor Signaling; ABC-DLBCL IkBa-CBG/CBR reporter, luminescence ratio, 4 h; Potency, µM (top dose mostly 46.1 µM), usual class: inhibitors; 340,000 compounds, 0.05% hits; AID 493014, 2011; active = well fitted inhibition curve with a large enough effect in the signal ratio, with a control signal flat, not every such curve was filed as active; inconclusive = small, poorly fitted or top-dose-only effect, or effect the other way, or a change in a side signal; the % refers to the signal ratio
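Compounds up to 46 uM were incubated four hours with TMD8 cells whose green CBG68 luciferase is fused to IkappaBalpha; red CBR luminescence normalised the signal, and concentration-effect curves were fitted to fusion, red and ratio data.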
MCF10A rereplic = A quantitative high throughput screen for small molecules that induce DNA re-replication in MCF 10a normal breast cells; MCF 10A DNA re-replication, Hoechst nuclear intensity, 48 h; Potency, µM (highest dose often 46.1 µM), most hits filed as activators; 350,000 compounds, 2.9% hits; also: nearly all actives have a fitted effect of over 50% in size
Large screens that a line does not name were inactive; ! = a repeat was not active. Compounds with a hit are over-represented: about 8.3% of the library has one in this group of screens. Unless noted, calls follow the shape of the dose curve; as a rule, active = well fitted curve in the direction sought with a large enough effect; inconclusive = small, poorly fitted or top-dose-only effect, or another doubt; inactive = no such curve, though single readings can be large; an effect the other way counts as inactive or inconclusive.

N#Cc1cnc(NOCc2ccc(Cl)cc2)nc1	BCR signal inh inconclusive
CCCCc1oc2ccccc2c1C(=O)c1cc(I)c(OCCN(CC)CC)c(I)c1	SW480 rerep 23µM!, MCF10A rereplic 9.2µM! (no result: VP16 counter, RORgamma inh)
C(=N\Nc1nc(N2CCCCCC2)nc(N2CCCCCC2)n1)/c1ccccc1	VP16 counter inconclusive, RORgamma inh 8.91µM, BCR signal inh inconclusive
O=C1/C(=C\c2ccc(O)cc2)SC(=S)N1Cc1ccccc1	RORgamma inh inconclusive, SW480 rerep inconclusive, BCR signal inh inconclusive
CC(C)=NNc1nc2sc3c(c2c(=O)[nH]1)CC(C)(C)OC3	SW480 rerep inconclusive, BCR signal inh inconclusive, MCF10A rereplic 12µM
O=C1OCC2=C1C(c1ccc(F)cc1)c1cc3c(cc1N2)OCCO3 (centres undefined)	SW480 rerep 0.1µM, BCR signal inh inconclusive, MCF10A rereplic inconclusive
COc1ccc(NC(=S)N2CCN(c3ccccn3)CC2)cc1	none
C/C(=N/NC(=O)c1cc(-c2ccccc2)nc2c(Cl)cccc12)c1cccnc1	VP16 counter 11µM, RORgamma inh 18µM
COc1ccccc1NC(=S)NC(=O)/C=C/c1cccs1	VP16 counter 11.2µM, RORgamma inh 4.47µM, BCR signal inh inconclusive
COc1ccc(NC(=O)c2nc[nH]c2C(=O)N2CCN(c3ccccc3)CC2)cc1	VP16 counter 11.2µM, RORgamma inh 5.62µM, SW480 rerep inconclusive, BCR signal inh inconclusive
Cc1cc(N2CCOCC2)nc2ccc(NC(=O)C3CCCCC3)cc12	none (no result: VP16 counter, RORgamma inh, SW480 rerep, BCR signal inh, MCF10A rereplic)
O=c1c(Cl)c(Cl)cnn1Cc1nnc(-c2ccccc2Br)o1	VP16 counter inconclusive, RORgamma inh inconclusive, SW480 rerep 4.61µM, BCR signal inh inconclusive, MCF10A rereplic 3.26µM
O=C(/C=N/O)NCc1cccnc1	SW480 rerep 13µM, MCF10A rereplic 14.6µM
COc1ccc(C(=O)N2CCCC(CCC(=O)NCc3ccccc3F)C2)c(OC)n1 (centres undefined)	none
CC(C)Cn1c(-c2cccs2)nc2ccccc21	VP16 counter inconclusive
CCOC(=O)[C@@H]1[C@H]2COc3ccccc3[C@H]2N2C(=O)N(c3ccccc3)C(=O)[C@]12C	none
COc1ccc(-n2c(=S)[nH]c3cc(C(=O)Nc4ccccc4OC)ccc3c2=O)c(OC)c1	VP16 counter 4.5µM, RORgamma inh 1.6µM, BCR signal inh inconclusive
Cc1cc(C(F)(F)F)n2nc(C)c(-c3ccc(Cl)cc3)c2n1	BCR signal inh inconclusive
O=C(CSC1=NS(=O)(=O)c2ccccc21)Nc1ccccc1	VP16 counter 20µM, RORgamma inh inconclusive, BCR signal inh inconclusive, MCF10A rereplic inconclusive
COc1cc(OC)cc(C(=O)Oc2c(CN3CCOCC3)cc(Cl)c3cccnc23)c1	VP16 counter 3.2µM, RORgamma inh 4.5µM, SW480 rerep inconclusive, BCR signal inh inconclusive
O=C(CCN1C(=O)/C(=C/c2cccs2)SC1=S)Nc1ccc(C(=O)O)cc1	none
O=C(NCc1ccccn1)C(=O)NCC1OCCN1S(=O)(=O)c1ccc(Br)cc1 (centres undefined)	VP16 counter 25.1µM
COc1ccc(C2=Nn3c(nnc3-c3ccncc3)SC2)cc1OC	SW480 rerep 16.4µM, BCR signal inh inconclusive, MCF10A rereplic inconclusive
OCc1cn(-c2ccccc2)nc1-c1cc2ccccc2o1	VP16 counter 11µM, RORgamma inh inconclusive, BCR signal inh inconclusive
CCC(=O)c1ccc(OCC(=O)OCC(=O)NCCCc2ccccc2)cc1	none (no result: VP16 counter, RORgamma inh)
CC(=O)Nc1ccc(Nc2nc(Nc3ccc(Cl)cc3)nc(N3CCOCC3)n2)cc1	none (no result: VP16 counter, RORgamma inh, SW480 rerep, BCR signal inh, MCF10A rereplic)
CC1CN(S(=O)(=O)c2cccc(-c3cn4ccccc4n3)c2)CC(C)O1 (centres undefined)	VP16 counter 0.355µM, RORgamma inh inconclusive
COC(=O)[C@@]12CCCN1[C@H](c1ccc(-c3ccc(Cl)c(Cl)c3)c(OC)c1)[C@H]1C(=O)N(C)C(=O)[C@H]12	BCR signal inh inconclusive, MCF10A rereplic inconclusive (no result: VP16 counter, RORgamma inh)
CN(C)CCNc1nc(-c2ccccc2)c2c(c1C#N)CC(C)(C)OC2	BCR signal inh inconclusive
COc1ccc(-c2cc(-c3ccc(Cl)cc3)n[nH]2)c(O)c1	VP16 counter inconclusive, RORgamma inh 8.9µM, BCR signal inh inconclusive
NC1=NS(=O)(=O)NC1c1ccc(Br)cc1 (centres undefined)	none
C=CCn1c(-c2cccc(S(=O)(=O)N(CC)CC)c2)n[nH]c1=S	RORgamma inh inconclusive
CNNC(=S)Nc1ccc(Cl)cc1	RORgamma inh inconclusive
CC(C)c1ccc(NC(=S)Nc2ccc3[nH]c(=O)[nH]c3c2)cc1	VP16 counter inconclusive, RORgamma inh inconclusive
COc1ccc(C2OC34CCCCC3C(C#N)(C#N)C2(C#N)C(=N)O4)cc1 (centres undefined)	none
COc1cc(/C=N/NC(=O)c2ccc3c(c2)OCCO3)c(Br)c(Br)c1O	SW480 rerep inconclusive, BCR signal inh inconclusive, MCF10A rereplic inconclusive
COc1ccccc1CNCC(c1ccccc1)c1ccccc1	BCR signal inh inconclusive (no result: Giardia killer, SW480 rerep, MCF10A rereplic)
O=C1/C(=C/c2ccccc2O)SC(=S)N1Cc1cccnc1	VP16 counter inconclusive, RORgamma inh inconclusive, SW480 rerep inconclusive, MCF10A rereplic 6.51µM
CCOc1ccc(/C=N/NC(=O)C(O)c2ccccc2)c(O)c1 (centres undefined)	VP16 counter 2µM, RORgamma inh 0.794µM, SW480 rerep inconclusive
O=C1OCCN1C(=O)[C@H]1[C@H](c2ccc([N+](=O)[O-])cc2)C(c2ccccc2)=NN1c1ccccc1	none
Oc1nc(Nc2cccc(Cl)c2)sc1/C=C1\C=Nc2ccccc21	VP16 counter inconclusive, RORgamma inh inconclusive, SW480 rerep inconclusive, MCF10A rereplic 7.3µM
CSCC(C)N1CCC(n2nccc2NC(=O)CCOc2ccccc2)CC1 (centres undefined)	none
CCNc1c(NC(=O)c2ccc3c(c2)OCO3)c(=O)oc2ccccc12	BCR signal inh inconclusive
Cc1c(C(=O)NC(=S)NCc2cccnc2)cccc1[N+](=O)[O-]	none
COc1ccccc1NS(=O)(=O)c1cc(NC(=O)Nc2ccc(Cl)cc2Cl)ccc1N1CCCCC1	BCR signal inh inconclusive
CCN1CCN(C(c2ccc(C(F)(F)F)cc2)c2ccc3cccnc3c2O)CC1 (centres undefined)	VP16 counter 1.26µM, RORgamma inh 1.12µM, MCF10A rereplic inconclusive
CCC(C)C(N)C(=O)N1CCCC1C(=O)NC(C(=O)O)C(C)CC (centres undefined)	none (no result: VP16 counter, RORgamma inh, BCR signal inh, MCF10A rereplic)
Cc1ccc2[nH]c(=O)c(CN(Cc3ccco3)C(=O)c3cccs3)cc2c1	none (no result: Giardia killer, SW480 rerep, MCF10A rereplic)
Cc1ccccc1-n1c(C)n[nH]c1=S	RORgamma inh inconclusive, SW480 rerep 15µM, MCF10A rereplic 9.2µM
COc1ccc(Cl)cc1NC(=O)CN(C)C(=O)c1sccc1-c1ccccc1	BCR signal inh inconclusive (no result: VP16 counter, RORgamma inh)
